Test results reported in PubChem BioAssay (NCATS).
Results filed as inconclusive are left out. Entries that show only a call come without a potency. The source made the active and inactive calls. Calls follow the shape of the dose curve; as a rule, active = well fitted curve in the direction sought with a large enough effect; inconclusive = small, poorly fitted or top-dose-only effect, or another doubt; inactive = no such curve, though single readings can be large or run the other way.

Target: Metallo-beta-lactamase type 2 (Klebsiella pneumoniae) (UniProt C7C422)
Sequence (C7C422 whole entry, looked up): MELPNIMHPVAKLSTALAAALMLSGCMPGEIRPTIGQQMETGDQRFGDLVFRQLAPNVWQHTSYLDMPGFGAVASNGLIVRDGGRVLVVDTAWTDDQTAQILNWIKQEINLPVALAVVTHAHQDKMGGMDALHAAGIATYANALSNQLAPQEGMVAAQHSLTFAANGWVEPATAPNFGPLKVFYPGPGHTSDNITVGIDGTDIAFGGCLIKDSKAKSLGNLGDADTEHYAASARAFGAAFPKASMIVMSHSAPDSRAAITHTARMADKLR
Test: qHTS to identify inhibitors of the New Delhi Metallo-beta-lactamase (NDM): assay validation screen against the NCATS LOPAC Collection (AID 1794843)
Conditions: NDM-1 enzyme, nitrocefin hydrolysis, absorbance 485 nm; series mostly up to 38.4 µM
Excerpt: Assay Submitter (PI): James Inglese Ph.D., Patricia Dranchak Ph.D., Mahesh Aitha Ph.D.
Assay Development and Screening Technology Laboratory (ADST)
National Center for Advancing Translational Sciences (NCATS), Rockville, MD
National Institute of Health (NIH), Bethesda, Maryland
The metallo-beta-lactamases (MBL) are a main antibiotic resistance mechanism evolved by bacteria. There is an urgent clinical need for MBL inhibitors to mitigate this growing threat. To support a machine-based learning study, qHTS has been used to experimentally test inhibitors identified by prediction tools.
PROTOCOL TABLE (as described by Inglese et al., 2007)
SEQUENCE No. (e.g., 1, 2, 3, etc.); […] (e.g., enzyme, Incubation, Reagent, etc.); VALUE; DESCRIPTION
1; NDM-1; 4 uL of 3 nM enzyme in 50 mM HEPES (pH 7.0), 1 uM Zn2SO4, 0.01% Tween20; Use BioRaptr to dispense into Aurora black, clear bottom low base 1536-well plates
2; Compounds; 23 nL; Use Pin Tool (Wako) to transfer DMSO control and library compounds in DMSO
4; Reagent; 2 uL of 50 uM nitrocefin
6; Detector; Absorbance at 485 nm (bandwidth = 5 nm, 25 flashes/well) on Tecan Infinity
NOTES (numbers refer to sequence above)
1; Column 1 of each plate received assay buffer without enzyme and columns 2-48 received enzyme for a final assay concentration of 2 nM.
2; Control plate contained DMSO in columns 1, 2, 3, and 4.
3; Compound interaction with enzyme.
5; Substrate interaction with enzyme, plateau phase of kinetics.
6; Default reader settings were applied for absorbance read at 485 nm, bandwidth = 5 nm, 25 flashes/well.
Inglese J, Shamu CE, Guy RK. 2007. Reporting data from high-throughput screening of small-molecule libraries. Nat Chem Biol. doi:10.1038/nchembio0807-438
Yasgar A, Shinn P, Jadhav A, Auld D, Michael S, Zheng W, Austin CP, Inglese J, Simeonov A. 2008. Compound Management for Quantitative High-Throughput Screening. J Lab Autom 13:79 - 89. doi:10.1016/j.jala.2007.12.004
Potency is read from the fitted curve at half-maximal effect.

Row | SMILES | Potency
1 | Nc1c(S(=O)(=O)O)cc(Nc2ccc(Nc3nc(Cl)nc(Nc4ccc(S(=O)(=O)O)cc4)n3)c(S(=O)(=O)O)c2)c2c1C(=O)c1ccccc1C2=O | 631 nM (active)
2 | CN1C2CCCC1CC(NC(=O)c1nn(C)c3ccccc13)C2 (configuration not stated) | inactive
3 | O=C1c2ccccc2C(=O)c2c(NCCc3ccc(O)cc3)ccc(NCCc3ccc(O)cc3)c21 | inactive
4 | O=Nc1c(-c2c(O)[nH]c3ccccc23)[nH]c2ccccc12 | inactive
5 | N#C/C(=C\c1ccc(O)c(O)c1)C(=O)Nc1ccccc1 | inactive
6 | C[C@H](Cc1ccccc1)Nc1ncnc2c1ncn2[C@@H]1O[C@H](CO)[C@@H](O)[C@H]1O | inactive
7 | CC[N+](CC)(CC)CC | inactive
8 | S=C(Nc1ccccc1)Nc1nccs1 | inactive
9 | Cc1cccc(/C=C/c2ccccc2)n1 | inactive
10 | Oc1cc2c(c(Cl)c1O)CCNCC2c1ccccc1 (configuration not stated) | inactive
11 | N.N.O=C(O)C1(C(=O)O)CCC1.[Pt+2] | 3980 nM (active)
12 | CCc1ccc(/C=C2/SC(=S)NC2=O)cc1 | inactive
